From PubChem BioAssay (NCI)
Compounds without any hit were thinned out: in the full panel of roughly 83,000, 20% have a hit.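 The endpoint reported here, percent growth, reads 100 for growth as untreated, 0 for no net growth and -100 for all cells dead.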 Calls of active or inactive are those of the source. How the source made its calls: active means growth percent below 10; inactive means the rest.

Tested on: HL-60(TB) leukemia
Assay: NCI-60 one-dose screen, 48 h (100 = growth as untreated, 0 = no growth, -100 = all killed)
Settings: 10 µM unless noted

Structure (SMILES)	growth
COc1ccc(NC(=O)CCn2cnc3c(cc(-c4ccccc4)n3-c3ccccc3)c2=O)cc1	95.9% (inactive)
COc1ccc(C(=O)c2cc(F)c(F)c(OC)c2F)cc1OC(=O)CCl	11.7% (inactive)
COc1ccc(-c2cc(-c3ccc(Cl)cc3)c(C#N)c(=O)n2Cc2ccc(C(=O)Nc3ccccc3N)cc2)cc1	84.7% (inactive)
CCOC(=O)CSc1nc2ccccc2c(=O)n1Cc1ccc(S(N)(=O)=O)cc1	100% (inactive)
Cc1nc2c(ccc3ccccc32)s1	84.2% (inactive)
O=C1Nc2ccccc2/C1=C/C(=N/c1nnc(-c2ccc(Cl)cc2)s1)c1ccccc1	-31.8% (active)
C#CCOc1ccc2ncnc(N3CCN(C(=O)CCl)CC3)c2c1	73.4% [8.25 µM] (inactive)
Cc1c(O)c(=O)n(-c2ccccc2)n1C	119% (inactive)
CS(=O)(=O)Nc1ccc(OCc2nnc(-c3ccc(Cl)cc3)o2)c(F)c1	115% (inactive)
Cn1cccc1/C=C1\C(=O)Nc2ccccc21	103% (inactive)
COc1cc2oc(-c3ccc(O)cc3)cc(=O)c2c(O)c1-c1c(OC)cc(O)c2c(=O)cc(-c3ccc(O)cc3)oc12	0.122% (active)
CCC(C)(O)Cc1ccc(Cl)cc1 (stereo not given)	96% (inactive)
COc1cc(C(=O)/C=C/c2c(-c3cccs3)nc3sc(C)cn23)cc(OC)c1OC	-18.4% (active)
COc1ccccc1NS(=O)(=O)c1ccc2oc(SC(C)C)nc2c1	53.6% (inactive)
COc1cc2c(Oc3ccc4[nH]c(C)cc4c3F)ncnc2cc1OCCCN1CCCC1	102% (inactive)
